Data on one sequence can be found in publication PMC7862700, “An all-to-all approach to the identification of sequence-specific readers for epigenetic DNA modifications on cytosine”.

Test in all cases: DAPPL (digital affinity profiling via proximity ligation, sequencing); 10 mM Tris-HCl pH 7.5, 50 mM NaCl, 1 mM DTT, 4% glycerol, room temperature, 30 min; GST-TFs on glutathione beads, 16-mer random dsDNA library, 0.1% formaldehyde crosslink after washing; high values mean tight binding
Common to all, as to details: protein: recombinant; tags: N-terminal GST; dsDNA, one strand shown

In one test the target is T1, FLI1 (Homo sapiens, UniProt Q01543 1-452).
T1 sequence: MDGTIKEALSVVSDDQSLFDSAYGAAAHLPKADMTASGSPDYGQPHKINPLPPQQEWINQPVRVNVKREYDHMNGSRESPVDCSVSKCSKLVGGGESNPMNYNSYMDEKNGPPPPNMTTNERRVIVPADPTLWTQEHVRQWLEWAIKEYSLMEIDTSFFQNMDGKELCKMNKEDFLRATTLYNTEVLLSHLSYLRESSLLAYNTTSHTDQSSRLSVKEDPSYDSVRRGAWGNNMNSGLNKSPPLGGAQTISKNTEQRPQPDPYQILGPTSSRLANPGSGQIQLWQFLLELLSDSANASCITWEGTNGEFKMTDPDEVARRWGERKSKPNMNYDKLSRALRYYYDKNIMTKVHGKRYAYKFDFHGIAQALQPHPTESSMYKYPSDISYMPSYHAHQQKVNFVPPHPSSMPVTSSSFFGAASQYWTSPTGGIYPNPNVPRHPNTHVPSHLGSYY
In short, it runs like this: (§1)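 Sequencing on an Illumina NextSeq500 followed washing, crosslinking with 0.1% formaldehyde, proximity ligation (BsaI/T4 ligase, 1 h, 37 °C) and PCR amplification of pools that had been incubated for 30 min at room temperature with 200 nmole of a random double-stranded 16-mer DNA library in Tris/NaCl/DTT/glycerol buffer. Each pool held DNA-barcoded human transcription factors, expressed in yeast as GST fusions and captured on glutathione beads, plus a tag-only sample. Binding signal is a hexamer's read frequency for a factor divided by its frequency in the tag-only sample.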

In the next test the target is T2, ELK1 (Homo sapiens, UniProt P19419 1-428).
T2 sequence: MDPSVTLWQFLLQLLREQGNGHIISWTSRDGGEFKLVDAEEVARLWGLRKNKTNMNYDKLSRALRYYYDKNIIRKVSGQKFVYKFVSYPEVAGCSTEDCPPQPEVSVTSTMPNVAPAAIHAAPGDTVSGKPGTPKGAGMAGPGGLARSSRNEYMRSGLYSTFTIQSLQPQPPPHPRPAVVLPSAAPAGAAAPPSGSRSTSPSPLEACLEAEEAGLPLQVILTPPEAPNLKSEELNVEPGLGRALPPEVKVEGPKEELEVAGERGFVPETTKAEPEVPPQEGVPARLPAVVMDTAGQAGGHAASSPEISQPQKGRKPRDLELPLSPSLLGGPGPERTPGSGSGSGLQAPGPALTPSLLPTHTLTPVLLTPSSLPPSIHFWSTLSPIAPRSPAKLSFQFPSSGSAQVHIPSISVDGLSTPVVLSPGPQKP
In short, it runs like this:
as §1

The target of another test is T3, GABPA (Homo sapiens, UniProt Q06546 1-454).
T3 sequence: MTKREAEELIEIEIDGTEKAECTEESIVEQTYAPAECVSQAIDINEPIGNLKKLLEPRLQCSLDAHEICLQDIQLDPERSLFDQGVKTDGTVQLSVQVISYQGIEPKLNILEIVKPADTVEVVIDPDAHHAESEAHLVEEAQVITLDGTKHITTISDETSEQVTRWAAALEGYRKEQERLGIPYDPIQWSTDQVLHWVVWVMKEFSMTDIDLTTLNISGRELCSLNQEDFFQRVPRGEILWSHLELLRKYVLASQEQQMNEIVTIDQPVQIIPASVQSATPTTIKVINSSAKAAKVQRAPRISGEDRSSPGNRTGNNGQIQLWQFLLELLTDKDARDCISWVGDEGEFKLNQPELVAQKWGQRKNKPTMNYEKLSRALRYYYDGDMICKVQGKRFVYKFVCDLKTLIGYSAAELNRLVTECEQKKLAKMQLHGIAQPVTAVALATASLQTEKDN
In short, it runs like this: as §1

A further test has as its target T4, ERG (Homo sapiens, UniProt P11308 1-479).
T4 sequence: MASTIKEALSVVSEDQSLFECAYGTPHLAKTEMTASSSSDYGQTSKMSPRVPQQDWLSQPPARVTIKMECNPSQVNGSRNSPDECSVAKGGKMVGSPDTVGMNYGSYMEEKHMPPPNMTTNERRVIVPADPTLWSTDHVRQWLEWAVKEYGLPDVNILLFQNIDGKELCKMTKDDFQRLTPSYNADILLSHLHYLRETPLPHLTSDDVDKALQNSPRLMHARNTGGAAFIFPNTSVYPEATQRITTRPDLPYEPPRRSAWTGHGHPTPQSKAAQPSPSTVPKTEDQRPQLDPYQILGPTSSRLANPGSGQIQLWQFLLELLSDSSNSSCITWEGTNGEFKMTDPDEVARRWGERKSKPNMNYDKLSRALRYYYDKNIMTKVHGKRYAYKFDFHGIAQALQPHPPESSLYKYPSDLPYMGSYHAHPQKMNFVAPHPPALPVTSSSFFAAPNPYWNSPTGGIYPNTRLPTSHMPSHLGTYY
The procedure, abridged: as §1

In a further test the target is ELF1 (Homo sapiens, UniProt P32519 1-619). In short, it runs like this: as §1
In another test the target is T5, EHF (Homo sapiens, UniProt Q9NZC4 1-300).
T5 sequence: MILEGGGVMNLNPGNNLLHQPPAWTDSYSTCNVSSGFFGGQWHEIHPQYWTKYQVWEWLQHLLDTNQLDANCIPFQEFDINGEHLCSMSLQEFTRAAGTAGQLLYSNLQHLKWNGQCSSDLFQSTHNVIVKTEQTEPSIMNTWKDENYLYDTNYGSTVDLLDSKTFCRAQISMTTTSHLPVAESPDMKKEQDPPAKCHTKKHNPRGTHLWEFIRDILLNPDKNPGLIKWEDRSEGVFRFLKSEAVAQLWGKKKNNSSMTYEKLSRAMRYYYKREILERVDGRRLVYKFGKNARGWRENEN
In short, it runs like this:
as §1

For another test, the target named is SPI1 (Homo sapiens, UniProt P17947 1-270). The procedure, abridged:
as §1

The target of another test is SPIB (Homo sapiens, UniProt Q01892 1-262). In short, it runs like this:
as §1

The next test deals with T6, ELK3 (Homo sapiens, UniProt P41970 1-407).
T6 sequence: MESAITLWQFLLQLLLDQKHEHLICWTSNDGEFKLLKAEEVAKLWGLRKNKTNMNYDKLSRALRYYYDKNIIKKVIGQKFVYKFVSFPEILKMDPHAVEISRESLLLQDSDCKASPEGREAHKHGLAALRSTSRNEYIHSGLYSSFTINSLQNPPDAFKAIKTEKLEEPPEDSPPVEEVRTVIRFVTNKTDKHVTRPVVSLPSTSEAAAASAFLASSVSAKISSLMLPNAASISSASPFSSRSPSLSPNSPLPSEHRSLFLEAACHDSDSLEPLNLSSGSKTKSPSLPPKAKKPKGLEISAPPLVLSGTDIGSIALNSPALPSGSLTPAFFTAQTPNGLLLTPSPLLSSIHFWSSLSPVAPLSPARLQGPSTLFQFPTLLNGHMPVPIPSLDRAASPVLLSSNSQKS
The procedure, abridged: as §1

The target of another test is T7, FEV (Homo sapiens, UniProt Q99581 1-238).
T7 sequence: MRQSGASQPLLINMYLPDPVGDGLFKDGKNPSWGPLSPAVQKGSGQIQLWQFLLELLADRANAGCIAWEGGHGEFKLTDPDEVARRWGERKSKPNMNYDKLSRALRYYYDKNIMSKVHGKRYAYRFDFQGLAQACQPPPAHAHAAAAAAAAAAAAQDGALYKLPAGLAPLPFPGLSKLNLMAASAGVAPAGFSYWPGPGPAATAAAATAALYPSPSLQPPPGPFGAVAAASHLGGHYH
In short, it runs like this: as §1

A further test addresses ETV5 (Homo sapiens, UniProt P41161 1-510). The procedure, abridged:
as §1

The next test concerns the target T8, SPIC (Homo sapiens, UniProt Q8N5J4 1-248).
T8 sequence: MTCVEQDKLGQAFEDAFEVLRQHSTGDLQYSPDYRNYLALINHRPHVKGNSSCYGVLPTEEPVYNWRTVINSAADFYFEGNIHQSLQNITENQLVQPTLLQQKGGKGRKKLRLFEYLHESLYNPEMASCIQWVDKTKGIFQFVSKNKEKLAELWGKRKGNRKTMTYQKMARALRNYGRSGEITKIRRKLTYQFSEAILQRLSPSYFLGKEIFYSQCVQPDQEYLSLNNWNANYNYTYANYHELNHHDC
The procedure, abridged: as §1

Another test concerns the target ELF4 (Homo sapiens, UniProt Q99607 1-663). The procedure, abridged:
as §1

Another test addresses T9, ELK4 (Homo sapiens, UniProt P28324-2 1-405).
T9 sequence: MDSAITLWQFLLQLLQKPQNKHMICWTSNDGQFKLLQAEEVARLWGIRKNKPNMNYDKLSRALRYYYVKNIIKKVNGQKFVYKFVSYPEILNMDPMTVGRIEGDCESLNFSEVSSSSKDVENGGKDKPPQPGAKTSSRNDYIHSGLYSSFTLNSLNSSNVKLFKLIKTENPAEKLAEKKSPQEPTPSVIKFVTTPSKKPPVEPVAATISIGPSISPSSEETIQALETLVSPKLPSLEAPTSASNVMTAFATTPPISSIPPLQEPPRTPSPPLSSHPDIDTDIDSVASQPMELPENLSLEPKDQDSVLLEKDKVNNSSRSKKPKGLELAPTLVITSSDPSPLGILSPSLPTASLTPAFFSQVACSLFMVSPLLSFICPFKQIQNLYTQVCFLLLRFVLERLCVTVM
In short, it runs like this: as §1

Another test has as its target T10, ETV2 (Homo sapiens, UniProt O00321 1-342).
T10 sequence: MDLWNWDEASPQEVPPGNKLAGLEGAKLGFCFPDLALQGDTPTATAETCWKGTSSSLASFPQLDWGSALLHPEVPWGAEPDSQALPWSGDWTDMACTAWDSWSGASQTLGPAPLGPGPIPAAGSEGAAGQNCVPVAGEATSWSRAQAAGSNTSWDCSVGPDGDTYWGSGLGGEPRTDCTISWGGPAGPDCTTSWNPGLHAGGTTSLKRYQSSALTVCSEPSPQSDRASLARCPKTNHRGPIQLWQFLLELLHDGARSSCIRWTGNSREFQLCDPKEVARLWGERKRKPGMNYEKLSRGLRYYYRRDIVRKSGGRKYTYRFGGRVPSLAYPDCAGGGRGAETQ
The procedure, abridged: as §1

A further test has as its target T11, ELF3 (Homo sapiens, UniProt P78545 1-371).
T11 sequence: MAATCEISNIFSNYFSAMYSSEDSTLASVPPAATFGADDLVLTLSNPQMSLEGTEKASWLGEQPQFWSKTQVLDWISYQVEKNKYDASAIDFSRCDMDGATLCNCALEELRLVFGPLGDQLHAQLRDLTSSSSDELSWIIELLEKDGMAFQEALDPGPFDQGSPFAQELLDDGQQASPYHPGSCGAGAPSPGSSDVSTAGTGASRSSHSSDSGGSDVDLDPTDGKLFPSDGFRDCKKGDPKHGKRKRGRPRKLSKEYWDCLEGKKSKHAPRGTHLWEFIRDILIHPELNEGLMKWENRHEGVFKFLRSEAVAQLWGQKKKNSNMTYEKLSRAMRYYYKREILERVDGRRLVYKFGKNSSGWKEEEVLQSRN
In short, it runs like this:
as §1

The next test concerns the target ETV1 (Homo sapiens, UniProt P50549 1-477). The procedure, abridged:
as §1

ETV5, sequence (P41161 whole entry): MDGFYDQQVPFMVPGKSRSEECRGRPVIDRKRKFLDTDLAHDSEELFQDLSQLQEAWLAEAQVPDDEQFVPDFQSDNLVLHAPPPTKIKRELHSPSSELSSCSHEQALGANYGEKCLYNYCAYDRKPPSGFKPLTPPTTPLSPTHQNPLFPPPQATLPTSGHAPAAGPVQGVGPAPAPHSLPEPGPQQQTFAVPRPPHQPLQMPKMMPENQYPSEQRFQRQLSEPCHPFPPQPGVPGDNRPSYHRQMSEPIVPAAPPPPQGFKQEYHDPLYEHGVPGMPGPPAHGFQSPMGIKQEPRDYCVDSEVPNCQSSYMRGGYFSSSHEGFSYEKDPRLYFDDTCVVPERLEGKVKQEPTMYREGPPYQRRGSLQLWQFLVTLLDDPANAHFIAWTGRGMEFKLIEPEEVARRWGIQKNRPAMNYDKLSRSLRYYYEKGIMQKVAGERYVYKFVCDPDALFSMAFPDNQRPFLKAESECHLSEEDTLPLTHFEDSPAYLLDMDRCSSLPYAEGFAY
ELF4, sequence (Q99607 whole entry): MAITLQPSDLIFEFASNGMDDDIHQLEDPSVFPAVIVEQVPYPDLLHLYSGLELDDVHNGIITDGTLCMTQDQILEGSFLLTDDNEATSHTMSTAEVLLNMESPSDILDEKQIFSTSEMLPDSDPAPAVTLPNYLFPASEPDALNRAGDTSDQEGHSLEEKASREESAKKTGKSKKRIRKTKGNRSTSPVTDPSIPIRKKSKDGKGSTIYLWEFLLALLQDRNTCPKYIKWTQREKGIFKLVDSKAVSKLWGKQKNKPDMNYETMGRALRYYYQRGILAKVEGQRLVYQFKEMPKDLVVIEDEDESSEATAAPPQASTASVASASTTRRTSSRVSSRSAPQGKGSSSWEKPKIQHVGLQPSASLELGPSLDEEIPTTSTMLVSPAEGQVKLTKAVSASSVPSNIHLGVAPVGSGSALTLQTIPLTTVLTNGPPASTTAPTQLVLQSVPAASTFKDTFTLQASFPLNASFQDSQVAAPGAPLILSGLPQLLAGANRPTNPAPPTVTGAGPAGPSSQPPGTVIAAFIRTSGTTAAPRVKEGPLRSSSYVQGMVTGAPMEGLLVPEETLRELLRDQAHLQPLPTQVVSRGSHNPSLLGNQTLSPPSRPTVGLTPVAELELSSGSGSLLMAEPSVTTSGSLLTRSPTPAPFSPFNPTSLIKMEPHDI
ETV1, sequence (P50549 whole entry): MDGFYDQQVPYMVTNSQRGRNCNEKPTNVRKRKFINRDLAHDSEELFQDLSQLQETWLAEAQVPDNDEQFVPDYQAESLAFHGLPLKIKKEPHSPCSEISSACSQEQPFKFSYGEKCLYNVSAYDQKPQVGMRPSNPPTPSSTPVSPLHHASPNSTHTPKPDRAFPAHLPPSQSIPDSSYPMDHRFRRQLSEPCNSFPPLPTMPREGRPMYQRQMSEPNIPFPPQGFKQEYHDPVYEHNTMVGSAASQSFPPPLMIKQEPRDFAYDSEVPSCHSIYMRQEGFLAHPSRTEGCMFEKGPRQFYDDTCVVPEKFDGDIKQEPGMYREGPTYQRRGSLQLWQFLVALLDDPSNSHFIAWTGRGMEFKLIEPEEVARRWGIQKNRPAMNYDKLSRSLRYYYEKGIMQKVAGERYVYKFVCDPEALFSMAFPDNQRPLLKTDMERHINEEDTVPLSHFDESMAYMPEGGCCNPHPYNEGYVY
ELF1, sequence (P32519 whole entry): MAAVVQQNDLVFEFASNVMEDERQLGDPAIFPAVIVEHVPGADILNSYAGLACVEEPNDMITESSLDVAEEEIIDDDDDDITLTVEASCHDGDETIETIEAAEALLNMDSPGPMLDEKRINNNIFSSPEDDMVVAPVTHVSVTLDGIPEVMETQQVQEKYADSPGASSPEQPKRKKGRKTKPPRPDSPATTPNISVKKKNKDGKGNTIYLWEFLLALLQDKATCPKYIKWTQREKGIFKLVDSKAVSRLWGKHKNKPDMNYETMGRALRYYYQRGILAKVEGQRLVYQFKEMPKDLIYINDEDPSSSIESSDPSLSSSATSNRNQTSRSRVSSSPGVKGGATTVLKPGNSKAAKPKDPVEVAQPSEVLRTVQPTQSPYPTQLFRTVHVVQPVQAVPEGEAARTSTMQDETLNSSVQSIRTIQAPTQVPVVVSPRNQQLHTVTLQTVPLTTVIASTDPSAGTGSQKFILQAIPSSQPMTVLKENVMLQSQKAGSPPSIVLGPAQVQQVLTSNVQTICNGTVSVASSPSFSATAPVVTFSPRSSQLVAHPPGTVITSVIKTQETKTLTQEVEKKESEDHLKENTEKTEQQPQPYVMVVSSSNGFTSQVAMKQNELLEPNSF
SPIB, sequence (Q01892 whole entry): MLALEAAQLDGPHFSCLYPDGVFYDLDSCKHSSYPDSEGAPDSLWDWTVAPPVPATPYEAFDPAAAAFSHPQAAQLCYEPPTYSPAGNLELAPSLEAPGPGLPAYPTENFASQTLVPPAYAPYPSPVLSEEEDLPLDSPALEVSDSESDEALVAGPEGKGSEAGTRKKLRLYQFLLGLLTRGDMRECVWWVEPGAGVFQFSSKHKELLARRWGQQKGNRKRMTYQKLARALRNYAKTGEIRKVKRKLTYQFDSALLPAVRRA

For TACCGG, the binding signal is 1.52 fold enrichment (6-mer frequency, TF over GST control) with FLI1; 1.55 fold enrichment (6-mer frequency, TF over GST control) with ELK1; 1.52 fold enrichment (6-mer frequency, TF over GST control) with GABPA; 1.77 fold enrichment (6-mer frequency, TF over GST control) in the test with ERG; 1.53 fold enrichment (6-mer frequency, TF over GST control) with ELF1; 1.67 fold enrichment (6-mer frequency, TF over GST control) with EHF. The binding signal with SPI1 was 1.43 fold enrichment (6-mer frequency, TF over GST control); in the test with SPIB, 1.61 fold enrichment (6-mer frequency, TF over GST control); with ELK3, 1.56 fold enrichment (6-mer frequency, TF over GST control); with FEV, 2.1 fold enrichment (6-mer frequency, TF over GST control); in the test with ETV5, 1.68 fold enrichment (6-mer frequency, TF over GST control); with SPIC, 1.43 fold enrichment (6-mer frequency, TF over GST control). Moreover, the binding signal with ELF4 was 1.51 fold enrichment (6-mer frequency, TF over GST control); in the test with ELK4, 1.4 fold enrichment (6-mer frequency, TF over GST control); with ETV2, 1.5 fold enrichment (6-mer frequency, TF over GST control); with ELF3, 1.78 fold enrichment (6-mer frequency, TF over GST control); in the test with ETV1, 1.73 fold enrichment (6-mer frequency, TF over GST control).
